An excerpt weighted towards active compounds, which were near 2% of everything screened.
PfHsp40 yeast – rescue of yeast from PfHsp40 toxicity, primary screen, S. cerevisiae, ATP luminescence; S. cerevisiae expressing PfHsp40, growth rescue; growth rescue, % at 12.5 µM; actives 0.68% (n = 340,000); AID 504582, 2011; in the data active means growth rescue above about 28%, passing the limit was not always enough;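 further: yeast W303a lacking pdr1 and pdr3 grown in galactose medium; growth measured after three days at 30 °C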
Y pestis TopoI – Yersinia pestis topoisomerase I inhibitors, primary screen, biochemical, cleavage product accumulation, plate reader, single point; Y. pestis Topo-I cleavage product accumulation; activity, % at 10 µM; actives 0.064% (n = 360,000); in the data active means activity above about 50%, passing the limit was not always enough
BJeLR lethal – MLPCN primary cell-based screen for lethality selective to Ras in HRASV12 cells | BJeLR (HRASV12) viability, CellTiter-Glo ATP luminescence, 48 h | inhibition, % (concentration not given with the values) | actives 0.17% (n = 300,000); in the data active means inhibition above about 50%
PrPC TRFRET – inhibitors of human cell surface prion protein PrPC, primary screen, cell-based, TR-FRET | TR-FRET read-out | inhibition, % at 13.8 µM | actives 0.43% (n = 370,000) | AID 720596, 2013; in the data active means inhibition above about 24%; further: 0% = median of the test wells and 100% = reference compound wells
CCHF vOTU inh – CCHFV vOTU protease inhibitors, primary screen, biochemical, Pep-AMC substrate, fluorescence; Crimean-Congo hemorrhagic fever virus L polyprotein viral ovarian tumor (vOTU) protease …; inhibition, % at 11.5 µM; actives 0.55% (n = 370,000); AID 651958, 2012; in the data active means inhibition above about 30%; further: 0% = vehicle wells with enzyme and 100% = no enzyme wells
PrP 5UTR inh – inhibition of PrP 5' UTR reporter expression; inhibition, % (test concentration not listed); cell-based PrP 5' UTR mRNA reporter, plate reader; AID 488862, 2010; actives 0.35% (n = 340,000); in the data active means inhibition above about 52%; further: 0 = median of the neutral control wells
* hit, by the source's call.

What do the screens show for `Cc1cc2nc3ccc(=[N+](C)C)cc-3sc2cc1N`?
PfHsp40 yeast: 0; Y pestis TopoI: 419*; BJeLR lethal: 57*; PrP 5UTR inh: -22

Results for O=S1(=O)C=C(Sc2nc3ccccc3s2)c2ccccc21 ?
BJeLR lethal: 56*

How did Cc1ccc(-c2csc(NC(=O)c3ccccc3F)c2C(=O)O)cc1 do in these assays?
PfHsp40 yeast: 34*; Y pestis TopoI: -3; BJeLR lethal: 4; PrPC TRFRET: 20; CCHF vOTU inh: -4; PrP 5UTR inh: -10

How did Oc1c(N=Nc2ccc(F)cc2)ccc2ccccc12 do in these assays?
PfHsp40 yeast: 0; Y pestis TopoI: -2; BJeLR lethal: 3; PrPC TRFRET: -6; CCHF vOTU inh: 0; PrP 5UTR inh: -5

Results for Cc1ccccc1CNC(=O)C1C2C=CC3(CN(Cc4ccccc4)C(=O)C13)O2 (stereo not drawn) ?
PrPC TRFRET: -5; CCHF vOTU inh: 0

What do the screens show for `CC(C)CN=Cc1c(O)c([N+](=O)[O-])cc2oc3c(c12)CCCC3`?
PfHsp40 yeast: 484*; Y pestis TopoI: -5; BJeLR lethal: 3; PrPC TRFRET: -5; CCHF vOTU inh: 21; PrP 5UTR inh: -8

How did COc1ccc(-n2c(-c3ccccc3)cc3c2CCCC3=O)cc1 do in these assays?
PfHsp40 yeast: 134*; Y pestis TopoI: 11; BJeLR lethal: 10; PrP 5UTR inh: -57

Results for Cc1cc(C)cc(NC(=O)[C@H](Cc2c[nH]c3ccccc23)NC(=O)[C@@H]2Cc3ccccc3CN2)c1 ?
PfHsp40 yeast: 1; Y pestis TopoI: -6; BJeLR lethal: 3; PrPC TRFRET: -7; CCHF vOTU inh: 8; PrP 5UTR inh: -15

Results for O=C(NC1CCCCC1)C(=S)NC1CCCCC1 ?
BJeLR lethal: 9

Results for Cc1ccc(S(=O)(=O)NC[C@H]2CN(S(=O)(=O)c3ccc(C)cc3)[C@@H](Cc3ccccc3)CO2)cc1 ?
PrPC TRFRET: 0

Results for O=C(CSc1nnc(NC(=O)c2ccccc2F)s1)NCc1ccco1 ?
PfHsp40 yeast: 0; Y pestis TopoI: 4; BJeLR lethal: 8; PrPC TRFRET: 2; CCHF vOTU inh: -9; PrP 5UTR inh: -10

How did CCOc1ccc(NC(=O)C2CCCN(S(=O)(=O)c3ccc4[nH]c(=O)ccc4c3)C2)cc1 (stereo not drawn) do in these assays?
PfHsp40 yeast: 49*; Y pestis TopoI: 6; BJeLR lethal: 6; PrPC TRFRET: 7; CCHF vOTU inh: -7; PrP 5UTR inh: 7

How did COc1ccc(N2C(=O)/C(=C/c3ccc(C)o3)C(=O)NC2=S)cc1 do in these assays?
PfHsp40 yeast: 0; Y pestis TopoI: 0; BJeLR lethal: 51*; PrPC TRFRET: 8; CCHF vOTU inh: -10; PrP 5UTR inh: -3

How did COCc1cc(N2CCNC[C@H]2C)ccc1N1C[C@@H](C)O[C@@H](C)C1 do in these assays?
PrPC TRFRET: 2; CCHF vOTU inh: 16

How did CC(NC(=O)COC(=O)/C=C/c1ccc(Cl)cc1)c1ccccc1 (stereo not drawn) do in these assays?
PfHsp40 yeast: 32*; Y pestis TopoI: 16; BJeLR lethal: 8; PrPC TRFRET: 7; CCHF vOTU inh: 0; PrP 5UTR inh: -13

Results for Cc1ccc(-c2nc(Nc3ccc(O)cc3)c3ccccc3n2)cc1 ?
PfHsp40 yeast: 3; Y pestis TopoI: -15; BJeLR lethal: -4; PrPC TRFRET: 12; CCHF vOTU inh: 13; PrP 5UTR inh: 2

Results for COC(=O)[C@]12C[C@H](CC(=O)NCc3ccc(C)o3)C(=O)N(Cc3ccco3)C1=C[C@H](C1CCCC1)O[C@@H]2C ?
PrPC TRFRET: 7; CCHF vOTU inh: 14

What do the screens show for `CCOC(=O)CCCCCC(=O)Nc1ccc2c(c1)C(=O)N([C@H](C)CO)C[C@@H](C)[C@@H](CN(C)S(=O)(=O)c1ccc(C)cc1)OCCCC[C@H](C)O2`?
PrPC TRFRET: 2; CCHF vOTU inh: 27

Results for CCOc1ccc(C(Nc2cccnc2)c2cc(Cl)c3cccnc3c2O)cc1 (stereo not drawn) ?
PfHsp40 yeast: 92*; Y pestis TopoI: -1; PrPC TRFRET: -5; CCHF vOTU inh: 4; PrP 5UTR inh: -5

How did CC(C)C(=O)NC(c1ccco1)c1ccc2cccnc2c1O (stereo not drawn) do in these assays?
PfHsp40 yeast: 297*; Y pestis TopoI: -7; BJeLR lethal: 7; PrPC TRFRET: 10; CCHF vOTU inh: -9; PrP 5UTR inh: 8

What do the screens show for `CCCCOc1ccc2c(c1)C(=O)c1cc(O)ccc1-2`?
PfHsp40 yeast: 284*; Y pestis TopoI: -2; BJeLR lethal: 1; PrPC TRFRET: 6; CCHF vOTU inh: 14; PrP 5UTR inh: -39

What do the screens show for `Cc1ccc(Cn2cc(COC(=O)Nc3ccc(F)cc3)nn2)cc1`?
PrPC TRFRET: 0; CCHF vOTU inh: -2

What do the screens show for `Cc1ccc(NC(=O)[C@@H]2CC(=O)O[C@@H]2c2ccccc2)c(C)c1`?
PrPC TRFRET: -5; CCHF vOTU inh: -2

What do the screens show for `c1ccc(C2=Nc3ccccc3OC2)cc1`?
PfHsp40 yeast: 50*; Y pestis TopoI: -8; BJeLR lethal: 8; PrPC TRFRET: 0; CCHF vOTU inh: 12; PrP 5UTR inh: -35

How did Cc1nc2c(F)c(F)c(C(F)(F)F)c(F)c2[nH]1 do in these assays?
PfHsp40 yeast: 88*; Y pestis TopoI: 2; BJeLR lethal: 2; PrPC TRFRET: -3; CCHF vOTU inh: 7; PrP 5UTR inh: 1

How did CCc1ccc(NC(=O)[C@H](Cc2c[nH]c3ccccc23)NC(=O)[C@@H]2Cc3ccccc3CN2)cc1 do in these assays?
PfHsp40 yeast: 1; Y pestis TopoI: -9; BJeLR lethal: 59*; PrPC TRFRET: 0; CCHF vOTU inh: 2; PrP 5UTR inh: -1

How did O=S(=O)(Nc1ccc(-n2cccc2)cc1)c1ccc(F)cc1 do in these assays?
PfHsp40 yeast: 3; Y pestis TopoI: -4; BJeLR lethal: -1; PrPC TRFRET: 14; CCHF vOTU inh: 8; PrP 5UTR inh: 9

What do the screens show for `Nc1cc2c3ccccc3ccc2c2ccccc12`?
PfHsp40 yeast: 249*; Y pestis TopoI: -24; PrPC TRFRET: -3; CCHF vOTU inh: -28; PrP 5UTR inh: -113

How did CN(Cc1ccco1)C(=O)CN1C(=O)C2(OCCCO2)c2ccccc21 do in these assays?
PrPC TRFRET: -1; CCHF vOTU inh: -9

How did O=C(CSc1nc2ccccc2o1)NN=C/C=C/c1ccccc1 do in these assays?
PrPC TRFRET: 7; CCHF vOTU inh: 14

Compound activity deposited in PubChem by several laboratories.
